# Bioassay records (PubChem BioAssay)
# The full list was thinned out, with hits kept by preference.
# AmpC inh no detg: qHTS Inhibitors of AmpC Beta-Lactamase (assay without detergent) | P00811 | AmpC nitrocefin hydrolysis, absorbance 480 nm, 0.0001% Triton | Potency, µM (series often up to 57.1 µM), inactives show at the top dose activity change, negative = inhibition, hits mostly inhibitors | actives 0.52% (n = 330,000) | AID 485341, 2010;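 note: potency is the fitted concentration of half-maximal effect; plate controls were no compound for no effect and no enzyme for full effect; nearly all actives have a fitted effect of over 20% in size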
# Target sequence (P00811 whole entry, looked up): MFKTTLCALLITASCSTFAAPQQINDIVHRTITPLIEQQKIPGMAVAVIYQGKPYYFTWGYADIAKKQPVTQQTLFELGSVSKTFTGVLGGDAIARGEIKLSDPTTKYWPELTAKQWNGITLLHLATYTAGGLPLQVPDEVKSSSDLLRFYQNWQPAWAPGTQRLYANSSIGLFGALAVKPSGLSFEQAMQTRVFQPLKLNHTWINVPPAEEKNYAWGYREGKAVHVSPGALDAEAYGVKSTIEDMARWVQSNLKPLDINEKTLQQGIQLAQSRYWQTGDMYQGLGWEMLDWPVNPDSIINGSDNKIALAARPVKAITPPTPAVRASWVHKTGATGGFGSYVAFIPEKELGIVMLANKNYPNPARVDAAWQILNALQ
#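 AmpC (5.3 nM in the dispensed reagent) in 20 mM phosphate pH 7.0 with 0.01% (detergent screen) or 0.0001% Triton X-100 was preincubated with compounds for 15 min at room temperature. Nitrocefin was then added from an 800 uM solution, and hydrolysis was followed at 480 nm.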
# Cycloheximide cs: Cycloheximide Counterscreen for Small Molecule Inhibitors of Shiga Toxin | cell reporter, cycloheximide protein synthesis inhibition counterscreen | max response, % | actives 12% (n = 300,000); in the data active = max response mostly above about 13%, no sharp cut-off; inactive = mostly below about 14%; note: read at 38.3 µM for the half of the compounds with a filed dose; 0% is about no effect
# AMA1-RON2 inh: qHTS for Inhibitors of AMA1-RON; Towards Development of Antimalarial Drug Lead: Primary Screen; Potency, µM (doses to about 58.2 µM), for inactives: at the highest dose activity change, negative = inhibition, hits mostly inhibitors; Plasmodium falciparum AMA1 (3D7) - RON2 peptide interaction; actives 0.2% (n = 360,000); AlphaScreen AMA1-biotinylated RON2 peptide binding;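 note: potency is the fitted concentration of half-maximal effect; 0% = vehicle wells and -100% = peptide control; nearly all actives have a fitted effect of over 45% in size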
#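 AMA1 (3D7) with his tag at 25 nM final met compounds first, then biotinylated RON2 peptide at 25 nM; detection used donor plus acceptor beads, 10 µg/mL apiece, read by AlphaScreen after 30 min at room temperature.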
# Shiga toxin inh: A qHTS for Small Molecule Inhibitors of Shiga Toxin; actives 9.2% (n = 290,000); Vero cells, Shiga toxin protein synthesis inhibition reporter; AID 2315, 2010; inhibition, % at 38.7 µM; in the data active = inhibition mostly above about 28%, no sharp cut-off; inactive = mostly below about 43%; note: 0% is about no effect
# AmpC detergent: qHTS Inhibitors of AmpC Beta-Lactamase (assay with detergent); AmpC hydrolysis of nitrocefin, absorbance 480 nm, 0.01% Triton; Potency, µM (titrated, usually from 114 µM), inactives show top-dose activity change, negative = inhibition, usual class: inhibitors; actives 0.041% (n = 370,000);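 note: potency is the fitted concentration of half-maximal effect; 0% = no-compound wells and -100% = no-enzyme wells; nearly all actives have a fitted effect of over 25% in size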
#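 AmpC (5.3 nM in the dispensed reagent) in 20 mM phosphate pH 7.0 with 0.01% (detergent screen) or 0.0001% Triton X-100 was preincubated with compounds for 15 min at room temperature. Nitrocefin was then added from an 800 uM solution, and hydrolysis was followed at 480 nm.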
# SARS PLpro yeast: qHTS of Yeast-based Assay for SARS-CoV PLP | S. cerevisiae expressing SARS-CoV PLpro, growth rescue | Potency, µM (highest dose often 32.9 µM), inactives show at the highest dose activity, positive = growth rescue, usual class: activators | actives 0.19% (n = 330,000) | AID 485353, 2010; calls by dose curve; note: potency is the fitted concentration of half-maximal effect; 0% is about no effect; nearly all actives have a fitted effect of over 55% in size
# Numbers without * were called inactive; ? = inconclusive; nt = no result shown; + = active, no number; [ ] = dose if it differs, or a comment. Unless noted, calls come from the whole dose curve; as a rule, active = well fitted curve in the direction sought with a large enough effect; inconclusive = small, poorly fitted or top-dose-only effect, or another doubt; inactive = no such curve, though single readings can be large; an effect the other way counts as inactive or inconclusive.
SMILES,AmpC inh no detg,Cycloheximide cs,AMA1-RON2 inh,Shiga toxin inh,AmpC detergent,SARS PLpro yeast
CCOc1ccccc1NC(=O)c1cc(CC(C)C)oc1C,0.32µM*,2,7%,9,4%,-17%
COc1ccccc1-c1nc(SCc2ccccn2)n[nH]1,-9%,41*,1%,76*,-7%,-5%
COc1ccc(CCNC(=O)CCCCn2c(=O)c3ccccc3n(CC(=O)Nc3c(C)cccc3C)c2=O)cc1OC,nt,nt,nt,nt,18%,nt
Cc1ccc(CNC(=O)/C=C/c2ccccc2Cl)cc1,-30%,10,4%,21,-1%,?
Cc1ccc(OCc2ccc(C(=O)Nc3ccc(S(N)(=O)=O)cc3)o2)cc1,-42%,18,-2%,5,-3%,-1%
O=C(N/N=C1/CCSC1)c1cccc([N+](=O)[O-])c1,-49%,-1,36%,50*,0%,-1%
Cc1ccc(C(=O)NC2=NCCS2)cc1Cl,-20%,38*,85%,44*,?,-7%
O=C(Nc1ccccc1)N1CCc2ccccc21,-22%,37*,2%,71*,-14%,-23%
O=C(NNc1c2ccccc2nc2ccccc12)c1cccc(O)c1,-22%,8,-15%,9,4%,-9%
COc1ccc(/C=N/NC(=O)C(=O)N2CCCC2)cc1,-5%,36*,9%,67,2%,0%
COc1cccc2cc(CC(=O)c3ccc(C)cc3C)c(=O)oc12,-46%,55*,-6%,73*,1%,-2%
O=C(NC1CCCCCCC1)c1cc(F)c(F)cc1Cl,-21%,26*,21%,83*,4%,0%
Clc1ccc(CSc2nnc(CNc3cccc(Cl)c3)o2)cc1,-17%,0,17%,-13,-3%,-17%
COC(=O)c1ccc2nc(Nc3nc4ccc(F)cc4s3)sc2c1,1%,28*,38%,-34,-8%,-28%
Clc1ccc(N2CCN(c3cnc4ccccc4n3)CC2)cc1,-9%,19*,29%,49*,-8%,4%
O=C(O/N=C1\CCCc2ccccc21)c1cccs1,-23%,36*,-4%,70*,-11%,-4%
Nc1ccc(C#Cc2ccccc2)cc1,-7%,41*,11%,64*,-12%,3%
CN1CCN(Cc2c(F)cccc2Cl)CC1,-4%,-1,14µM*,11,0%,1%
CCOc1cc(C(=O)Nc2ccc(-c3nc4cc(C)ccc4o3)cc2)cc(OCC)c1OCC,nt,nt,nt,nt,-3%,nt
c1ccc(CCCOCCC2CO2)cc1 (stereo not given),-9%,-1,nt,-5,?,9%
CCOC(=O)CSc1nnc(CSc2nc3ccccc3s2)n1C,17%,6,2%,7,-1%,8%
Cc1c(/C=N/Nc2ccc(C(=O)O)cc2)c2ccccc2n1C,-56%,42*,-7%,14,-3%,-3%
C/C(=N/Nc1nc(C)cc(-c2ccccc2)n1)c1ccco1,-6%,21*,8%,56,-11%,-14%
Cc1cc2ncn(C(=O)c3ccc4c(c3)OCO4)c2cc1C,-11%,11,3%,31,3%,-4%
COc1cc(/C=C2/C(=N)N3C=CSC3=NC2=O)ccc1OCCCOc1ccccc1C,-14%,10,95%,54*,-14%,1%
SMILES,AmpC inh no detg,Cycloheximide cs,AMA1-RON2 inh,Shiga toxin inh,AmpC detergent,SARS PLpro yeast
Nc1ccc2oc(-c3cccc4ccccc34)nc2c1,5%,-2,-12%,-2,?,-3%
N#Cc1ccc(C(=O)Nc2ccc3ccccc3c2)cc1,-28%,26*,?,103*,-13%,-1%
CC1=C(C(=O)OCC2CCCCC2)C(c2ccccc2F)NC(=O)N1 (stereo not given),nt,nt,5%,nt,nt,nt
COc1cc(NC(=O)c2cc(-c3cccs3)on2)cc(OC)c1OC,37%,14,-15%,3,-13%,-13%
CN(Cc1nc(-c2cccs2)no1)CC1COCCO1 (stereo not given),5%,33*,11%,61*,6%,1%
Nc1nc(SCc2ccccc2)[nH]c(=O)c1-c1ccccc1,-23%,67*,-8%,121*,4%,-2%
COc1ccccc1-c1nnc(SCc2ccccn2)n1C,-14%,7,-2%,1,-14%,0%
O=C(NCc1csc(-c2cccs2)n1)C1CCCCC1,-20%,29*,-3%,76*,3%,0%
O=C1CCCN1c1ccc(CNS(=O)(=O)c2ccc(F)cc2)cc1,-19%,14*,11%,24,-2%,12%
O=C(CNC(=O)c1cccs1)c1ccc(Cl)cc1,-11%,37*,-2%,79*,-9%,0%
Cc1cccc(NCCNc2cccc(C)c2)c1,-27%,18*,?,25,-4%,4%
NNC(=O)COc1cccc2cccnc12,-44%,-3,21%,-9,-3%,25%
O=C(COC(=O)c1ccc(O)cc1O)N=c1sccn1Cc1ccccc1Cl,-22%,nt,-2%,nt,-14%,-2%
COc1cc(/C=C/c2noc(-c3ccccc3O)n2)ccc1OC(C)=O,19%,15*,5%,42*,-10%,-1%
CCCOc1ccc(-c2cnc(N)s2)cc1,-20%,50*,-5%,64*,-11%,-14%
CC(=O)N1c2ccc(S(=O)(=O)N3CCC(C(=O)Nc4cccc(Cl)c4)CC3)cc2CC1C (stereo not given),3%,14,0%,-8,-1%,19%
COc1ccc(CCNC(=O)c2ccc(Br)cc2)cc1,-9%,-1,-4%,-9,2%,5%
CCOC(=O)c1oc2c(c1C)-c1nn(Cc3ccc(Cl)cc3)cc1CC2,nt,nt,nt,nt,-3%,nt
Cc1ccc(OCc2cc(C(=O)N(C)Cc3cnn(-c4ccccc4C)c3)no2)cn1,127%,20*,11%,35,-6%,-4%
CCOC(=O)CC(=O)CSc1nc2sc(C)cc2c(=O)n1Cc1ccco1,-39%,-4,19%,14,-1%,4%
O=C(Cn1cnc2ccccc21)NCCCN1CCOCC1,-11%,24*,1%,25*,-10%,2%
COc1ccc(C2=C(C)C(=O)N(Cc3ccc(C(=O)NCc4ccc(C)cc4)cc3)S2(=O)=O)cc1,nt,nt,nt,nt,9%,nt
